# Bioassay records from PubChem BioAssay.
# Hits are enriched below; roughly 1.9% of the tested compounds scored in any of these assays.
# N-glyco inh: blocks N-linked glycosylation in D54 reporter cells | D54 ERlucT glycosylation luciferase reporter, 24 h; percent of 100 nM tunicamycin response | reporter increase, % at 12.5 µM | 0.23% of 360,000 active | AID 588692;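 active = mean luciferase reporter signal, scaled so untreated is 0 and the glycosylation-blocking control 100, at or above a set limit in every replicate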;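 also: luciferase carries N-glycosylation sites so blocking glycosylation raises the light; 0% = median of neutral control wells and 100% = median of 100 nM tunicamycin wells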
# Vif imaging: inhibitors of HIV Vif | inhibition, % at 7.49 µM | 0.35% of 340,000 active | AID 602346 | HEK293T cells, Vif self-association by quenched fluorescence, imaging, 24 h; in the data active = inhibition above about 50%, passing the limit was not always enough
# ATG4B inhibitor: inhibitors of human ATG4B cysteine protease; Q9Y4P1; ATG4B cleavage of LC3-PLA2, NBD-HPC fluorescence, 1 h; inhibition, % at 8.33 µM; 0.51% of 340,000 active; in the data active = inhibition above about 40%
# Target sequence (Q9Y4P1 whole entry, looked up): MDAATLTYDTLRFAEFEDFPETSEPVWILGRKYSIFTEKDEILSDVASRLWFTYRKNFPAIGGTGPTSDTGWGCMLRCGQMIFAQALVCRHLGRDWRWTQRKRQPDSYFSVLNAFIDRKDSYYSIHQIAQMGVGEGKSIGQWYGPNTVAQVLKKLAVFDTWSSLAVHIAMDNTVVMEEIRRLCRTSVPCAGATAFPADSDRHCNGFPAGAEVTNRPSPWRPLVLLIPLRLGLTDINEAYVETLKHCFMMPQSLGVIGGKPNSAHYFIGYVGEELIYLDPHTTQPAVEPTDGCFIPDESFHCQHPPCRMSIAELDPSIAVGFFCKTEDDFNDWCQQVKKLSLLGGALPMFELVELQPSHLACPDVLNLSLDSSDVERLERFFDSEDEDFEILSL
# CaV13 ICDI inh: Primary screen for inhibitors of IQ motif and Ca2+-dependent inactivation inhibitor domain binding in CACNA1D, Förster resonance energy transfer in living cells, …. 0.098% of 340,000 active. AID 743397. HEK cells, CFP/YFP FRET ICDI-IQ, plate reader, 10 min; percent FRET-ratio fall versus neutral wells. inhibition, % at 12.3 µM;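 active = mean replicate inhibition of at least 30% and at least 1% of replicates passing that level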;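 also: 0% = median of the neutral control wells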
# NSD2 HMT inh: inhibitors of human histone methyltransferase NSD2; O96028; NSD2 peptide methylation, AlphaScreen, 120 min; inhibition, % at 12.5 µM; 0.54% of 310,000 active
# DSG3 Ab inh: human desmoglein-3 autoantibody binding inhibition | P32926 | DSG3-coupled beads, scFv-anti-DSG3-GFP binding, flow cytometry; stronger effect = lower value | binding (percent of control), % at 10 µM | 0.48% of 310,000 active | AID 588358;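 active = binding more than 3 SD below its plate's average and above zero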;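 also: hits lower antibody fragment binding to DSG3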
# ATG4B conf: confirmation of human ATG4B inhibitors. ATG4B protease fluorescent substrate cleavage assay. shares compounds with ATG4B inhibitor. inhibition, % at 8.33 µM. 92% of 320 active; in the data active = inhibition above about 39%
# PLA2 counter: inhibits human PLA2, flagging false ATG4B inhibitors. shares compounds with ATG4B inhibitor. purified PLA2, NBD-C6-HPC fluorescence, 45 min. inhibition, % at 8.33 µM. 66% of 1,600 active
# Target sequence (P04054 whole entry, looked up): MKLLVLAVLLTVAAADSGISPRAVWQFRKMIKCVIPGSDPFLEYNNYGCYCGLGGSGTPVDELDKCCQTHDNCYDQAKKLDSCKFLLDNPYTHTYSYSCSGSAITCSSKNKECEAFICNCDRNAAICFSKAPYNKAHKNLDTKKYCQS
# * marks the source's active call; other numbers are inactive results; . = no result given. Rule as the data show it, unless noted: active = inhibition above about 50%; inactive = the rest.
SMILES,N-glyco inh,Vif imaging,ATG4B inhibitor,CaV13 ICDI inh,NSD2 HMT inh,DSG3 Ab inh,PLA2 counter,others
Cc1ccc(C(=O)Nc2ncc(Cc3ccc(F)cc3)s2)o1,-10,-15,57*,-3,2,98,64*,
CC(C)(C)OC(=O)N1CCCN(C(=O)Nc2cccc(Cl)c2)CC1,-2,-6,-1,-19,-2,110,.,
CCOC(=O)C1=C(c2ccccc2)NC(SCC(=O)Nc2cccc(C)c2)=C(C#N)C1c1ccco1 (stereo not drawn),-5,-8,48*,-5,12,99,55*,
CCN1CCN(c2c(Cl)cccc2NC(=O)c2ccc3c(c2)OCCO3)CC1,-3,18,65*,-4,5,105,67*,
COc1ccc(C2C(C(C)=O)=C(C)N=c3s/c(=C\c4cc(C)n(C)c4C)c(=O)n32)c(OC)c1 (stereo not drawn),-3,.,56*,-16,-1,121,73*,
COc1ccc(-c2cc(C(=O)NN=Cc3ccccc3[N+](=O)[O-])[nH]n2)cc1,.,.,.,.,2,.,.,
O=C(NCc1ccc(F)cc1)Nc1cccc(Cl)c1,-2,0,67*,-4,-2,108,73*,
CCOC(=O)c1ccc(NC(=O)CCc2nc(-c3ccc(C)cc3)no2)cc1,-5,-28,14,-3,0,111,.,
Cc1ccc(C)c(NC(=O)CN(C)C(=O)CSC(C)C(=O)Nc2cc(C)on2)c1 (stereo not drawn),2,0,6,-6,.,109,.,
CCCOP(=O)(OCCC)c1c([N+](=O)[O-])cc(C(F)(F)F)cc1[N+](=O)[O-],15,-2,9,1,3,102,.,
O=[N+]([O-])c1ccccc1-c1cc(-c2cc(Cl)ccc2O)n[nH]1,5,-10,88*,-3,4,99,85*,
Cc1[nH]n(-c2ccc([N+](=O)[O-])cc2)c(=O)c1C=NCCc1c[nH]c2ccccc12,3,-9,-2,-3,-3,95,.,
CCOC(=O)c1cc(NC(=O)CCC(=O)O)ccc1N1CCCCC1,2,12,-2,-3,.,106,.,
NC(=O)c1ccc(C(F)(F)F)n(Cc2cccc(Cl)c2)c1=O,-5,3,45*,-10,3,102,39,ATG4B conf=64*
CCCCc1ccc(NC(=O)CSc2nc(=O)n(CCN(C)C)c3c2CCC3)cc1,5,5,-5,-5,-2,97,.,
COc1ccc(-n2nnnc2SCC(=O)c2ccc(O)c(O)c2)cc1,-1,42,-10,-7,-1,101,.,
Cc1ccc(N=CC2=C(O)CC(c3ccccc3Cl)CC2=O)cc1 (stereo not drawn),1,-2,-6,-5,-1,109,.,
Fc1ccc(CNC(=S)Nc2cccc(C(F)(F)F)c2)cc1,-3,-4,71*,-4,-3,.,70*,
COc1ccccc1N1CCN(C(=O)CCCCCn2c(=O)[nH]c3ccsc3c2=O)CC1,3,-12,-2,-6,4,92,.,
COc1ccc2nc(N/C(N)=N/C(=S)Nc3c(C)cccc3C)nc(C)c2c1,5,-7,-3,0,-2,93,.,
C/C(N)=C(/C#N)C(=O)CSc1nc2ccccc2c(=O)n1-c1ccc(C)c(Cl)c1,2,-3,47*,-4,1,104,49,
Cc1ccccc1Oc1cc(NC(=O)CCCn2nc(C)c([N+](=O)[O-])c2C)cc([N+](=O)[O-])c1,-6,-1,66*,-3,15,64,63*,
Cc1ccc(OCc2ccc(C(=O)Nc3c(C)nn(Cc4c(F)c(F)c(F)c(F)c4F)c3C)o2)c([N+](=O)[O-])c1,0,-24,67*,-9,1,102,76*,
OC(c1cc(-c2ccc(Cl)cc2)nc2ccccc12)C1CCCCN1 (stereo not drawn),1,4,42*,-4,3,107,52*,
CCn1cc(C(=O)OCC(=O)c2cc(C)n(-c3cccc(C(F)(F)F)c3)c2C)c(=O)c2ccc(C)nc21,-1,-12,75*,-10,0,95,67*,
SMILES,N-glyco inh,Vif imaging,ATG4B inhibitor,CaV13 ICDI inh,NSD2 HMT inh,DSG3 Ab inh,PLA2 counter,others
Cc1cccc(C)c1-n1ncc(C(=O)NC2CCCC2)c1C1CCNCC1,2,2,-7,-5,14,101,.,
Cc1cccnc1NS(=O)(=O)c1cccc([N+](=O)[O-])c1,1,-1,-5,-5,-3,108,.,
COc1ccc(/C=C2/C(=O)N(c3nc4ccccc4s3)N=C2CSc2ccc(Cl)cc2)cc1,-3,2,56*,-5,-2,62,43,
Cc1ccc(C(=O)NC(=S)Nc2ccccc2C(F)(F)F)cc1C,1,3,45*,.,6,102,47,ATG4B conf=62*
CCOC(=O)C1CCN(c2ncnc3c2cnn3-c2ccccc2)CC1,3,-4,-12,-9,-12,100,.,
Cc1[nH]n(-c2ccccc2)c(=O)c1N=Nc1ccccc1,-4,-3,-2,-5,-1,85,.,
COc1cc(CN2CCc3ccccc3C2)cc([N+](=O)[O-])c1O,3,-6,6,-2,-1,121,.,
COc1ccc(-n2c(SC(CN3CCCCC3)CN3CCCC3=O)nc3ccccc3c2=O)cc1 (stereo not drawn),0,13,63*,-5,9,98,67*,
O=S(Cc1ccccc1)CC(O)(c1ccc(Cl)cc1)c1ccc(Cl)cc1 (stereo not drawn),-4,-20,55*,-3,0,104,60*,
C/C(CC(=O)Nc1cc(Cl)ccc1Cl)=N\NC(N)=S,-1,-1,1,.,-2,100,.,
COc1ccc(CCn2c(=N)c(C(=O)NC3CCCC3)cc3c(=O)n4cccc(C)c4nc32)cc1,3,9,-1,-3,-7,107,.,
Nc1ccccc1N1CCOCC1,5,3,-8,-4,4,.,.,
CC(NC(=O)COC(=O)c1cccs1)c1ccccc1 (stereo not drawn),0,-19,-6,-7,9,.,.,
Cc1ncc(CC(=O)n2cc(C(=O)c3cc(F)ccc3O)cn2)s1,-2,5,41*,-9,13,103,50*,
CC(C)(C)c1ccc(C(=O)Nc2nnc(Cc3c[nH]c4ccccc34)s2)cc1,-2,-5,-7,-3,0,100,.,
O=C1/C(=C\c2cccc(O)c2O)SC(=S)N1Cc1ccccc1,-1,-5,74*,-5,52*,102,89*,
